IL1B secr inh = qHTS for Inhibitors of Inflammasome Signaling: IL-1-beta AlphaLISA Primary Screen | THP-1 LPS/ATP IL-1B secretion, AlphaLISA, 16 h; hits give low values | activity change, % at 57.5 µM | 360,000 compounds, 4.7% hits | AID 743279, 2014; in the data active means activity change below about -50%; inconclusive means mostly about -30% to -49%
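Secreted IL-1B measured by AlphaLISA bead assay after 16 h compound exposure of THP-1 cells; compounds (final up to 57.5 uM) added 1 h before LPS (250 ng/mL) and ATP (1.25 mM) stimulation; lower signal means less secretion.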
TDP1 block = qHTS Assay for Inhibitors of Tyrosyl-DNA Phosphodiesterase (TDP1); Tyrosyl-DNA phosphodiesterase 1 (Homo sapiens), Q9NUW8; 350,000 compounds, 0.28% hits; AID 485290, 2010; recombinant TDP1, AlphaScreen DNA substrate cleavage; Potency, µM (top dose mostly 130 µM), for inactives: top-dose activity change, negative = inhibition, hits mostly inhibitors; further: potency means the concentration at half of the fitted maximal effect; nearly all actives have a fitted effect of over 40% in size
Target sequence (Q9NUW8 whole entry, looked up): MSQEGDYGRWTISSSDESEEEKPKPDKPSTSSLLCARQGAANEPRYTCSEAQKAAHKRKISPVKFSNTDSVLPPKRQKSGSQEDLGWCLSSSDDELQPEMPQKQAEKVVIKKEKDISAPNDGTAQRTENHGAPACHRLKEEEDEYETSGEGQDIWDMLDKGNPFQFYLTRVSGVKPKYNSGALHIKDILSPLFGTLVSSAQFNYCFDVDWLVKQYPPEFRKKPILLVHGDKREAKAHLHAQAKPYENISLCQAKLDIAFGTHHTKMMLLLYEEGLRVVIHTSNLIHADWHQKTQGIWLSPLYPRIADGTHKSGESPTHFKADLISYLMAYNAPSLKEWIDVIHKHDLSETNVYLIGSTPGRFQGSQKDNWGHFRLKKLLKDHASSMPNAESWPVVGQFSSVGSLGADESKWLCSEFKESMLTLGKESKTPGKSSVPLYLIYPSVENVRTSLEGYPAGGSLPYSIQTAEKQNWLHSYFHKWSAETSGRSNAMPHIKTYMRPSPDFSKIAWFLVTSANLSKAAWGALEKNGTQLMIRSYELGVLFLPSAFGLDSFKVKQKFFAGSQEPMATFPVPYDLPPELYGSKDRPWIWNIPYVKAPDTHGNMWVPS
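Here, a 5' biotin and 3' phosphotyrosine-FITC DNA oligonucleotide reports Tdp1 activity: intact substrate bridges AlphaScreen beads, while cleavage leaves a 3' phosphate and drops signal. All incubations at room temperature.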
DT40 TDP1 CPT = qHTS for Inhibitors of human tyrosyl-DNA phosphodiesterase 1 (TDP1): qHTS in cells in presence of CPT | chicken DT40 Tdp1-/-;hTDP1 cells + 20 nM CPT, ATP luminescence, 48 h | Potency, µM (top dose mostly 46.2 µM), without a hit: top-dose activity change, negative = growth inhibition, most hits filed as inhibitors | 420,000 compounds, 12% hits | AID 686979, 2013; further: potency means the concentration at half of the fitted maximal effect; nearly all actives have a fitted effect of over 55% in size
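Chicken DT40 Tdp1-/- cells stably complemented with human TDP1 were seeded at 400 cells/well in medium containing 20 nM camptothecin, exposed to pin-transferred compounds, and grown at 37 °C for at least 48 hr. Viability was read as ATP luminescence.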
Giardia killer = Small Molecules that selectively kill Giardia lamblia: qHTS; Giardia lamblia trophozoite viability; activity change, % at 7.66 µM, hits read low; 340,000 compounds, 0.15% hits; AID 540267, 2011; in the data active means activity change below about -80%; inconclusive means between about -30% and that limit;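 further: parasites exposed to compound for two days anaerobically before the ATP read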
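ATP-content bioluminescence gauges trophozoite survival. Cells (100/well) receive compound and incubate anaerobically for 48 hrs at 37 deg C; detection reagent follows for 15-30 min at room temperature.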
DT40 TDP1 no CPT = qHTS for Inhibitors of human tyrosyl-DNA phosphodiesterase 1 (TDP1): qHTS in cells in absence of CPT | AID 686978, 2013 | DT40 Tdp1-/- hTDP1 cells, no CPT, ATP luminescence, 48 h | 420,000 compounds, 15% hits | Potency, µM (top dose mostly 46.2 µM), inactives show top-dose activity change, negative = growth inhibition, actives largely listed as inhibitors; further: potency means the concentration at half of the fitted maximal effect; nearly all actives have a fitted effect of over 55% in size
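Growth kinetics read by CellTiter-Glo luminescence after ≥48 hr at 37 °C. Cells: DT40 Tdp1-/- stably carrying human TDP1, 400 per well, compound exposure in the absence of CPT (DMSO vehicle).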
ELG1 repair inh = qHTS screen for small molecules that inhibit ELG1-dependent DNA repair in human embryonic kidney (HEK293T) cells expressing luciferase-tagged ELG1. HEK293T ELG1-luciferase reporter, luminescence, 16 h; DNA damage induced by 5-fluorouridine. Potency, µM (doses to about 46.1 µM), inactives show at the top dose activity change, negative = inhibition, hits mostly inhibitors. AID 504467, 2011. 330,000 compounds, 2.3% hits; further: potency means the concentration at half of the fitted maximal effect; nearly all actives have a fitted effect of over 55% in size
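HEK293T cells expressing luciferase-tagged ELG1 (2,000/well) received 5-Fluorouridine plus compound or DMSO for 16 hr at 37 °C. Luciferase was read by ONE-Glo luminescence after 30 min at room temperature.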
* marks the source's active call; other numbers are inactive results; i = inactive; ? = inconclusive; / = not tested or not shown; [ ] = another dose, or the depositor's remark. Shown are actives, neighbours in structure and some others; about 19% of the full set was active somewhere. Unless noted, the call rests on the fitted dose curve; in most records, active means well fitted curve in the direction sought with a large enough effect; inconclusive means small, poorly fitted or top-dose-only effect, or another doubt; inactive means no such curve, though single readings can be large; an effect the other way counts as inactive or inconclusive. On the % scale 0 is the no-effect control and ±100 the full control effect.

SMILES | IL1B secr inh | TDP1 block | DT40 TDP1 CPT | Giardia killer | DT40 TDP1 no CPT | ELG1 repair inh
Cc1[nH]c(=O)[nH]c(=O)c1S(=O)(=O)N1CCCC(C(=O)NCCc2ccc(Cl)cc2)C1 (centres undefined) | -5 | 3% | 2% | 5 | -1% | -2%
Cn1c(=O)c2sccc2n2c(CCCC(=O)NCc3ccc(F)cc3)nnc12 | 28 | 3% | 3% | -1 | -19% | -2%
Cc1ccc(CCNC(=O)c2cccc(NC3=NC4CS(=O)(=O)CC4S3)c2)cc1 (centres undefined) | 5 | / | 14% | -8 | 15% | 13%
CCN1CCCC1CNC(=O)c1ccc2c(c1)NC(=O)/C(=C\c1ccc(OC)c(OC)c1)S2 (centres undefined) | 26 | 3% | ? | 8 | 16µM* | ?
O=C(CSc1nnc(CCc2ccccc2)n1-c1ccc(Cl)cc1)c1ccccc1 | -64* | -3% | ? | -13 | 23µM* | -15%
CCn1cc(C(=O)NCc2ccccc2)c(=O)c2cc(F)c(N3CCN(C(=O)c4ccco4)CC3)cc21 | -64* | 10% | 10µM* | 2 | 9.2µM* | 16µM*
CC(C)C[C@@H]1CC2=C(C(=O)OC(C)(C)O2)[C@H](c2ccc(Cl)cc2)O1 | -9 | / | ? | / | 18µM* | /
C/C(=N\O)C(=O)NCc1ccccn1 | 17 | 1% | -11% | 8 | -4% | 11%
O=C(OCC(=O)N1CCOCC1)c1ccc2ccccc2c1O | 19 | -1% | -28% | 2 | -18% | ?
COc1ccc(C(C(=O)NC2CCCCC2)N(C(=O)CCl)c2ccc(Cl)cc2)cc1 (centres undefined) | -96* | 0% | 1µM* | 8 | -105% | ?
Cc1ccc2c(=O)cc(C(=O)Nc3ccc(S(=O)(=O)N4CCCC(C)C4)cc3)oc2c1C (centres undefined) | / | 9% | ? | / | ? | /
COc1ccc(COc2ccsc2C(=O)Nc2ccc(Cl)c(Cl)c2)cc1 | 75 | 4% | ? | 8 | -29% | -8%
Cc1nn(C)c(C)c1NS(=O)(=O)c1cccc(Br)c1 | 13 | 3%[0.505 µM] | -25% | -12 | ? | -6%
Cc1ccc(S(=O)(=O)NCCC(=O)NC2CCCCC2C)cc1 (centres undefined) | 1 | -2% | -19% | -2 | -14% | 19%
Cc1ccc(C(=O)Cn2c(C(=O)/C=C/c3ccccc3)nc3ccccc32)cc1 | ? | 7% | 16µM* | -6 | 16µM* | 17%
Cc1ccc(CN(C(=O)COc2ccc([N+](=O)[O-])cc2)c2ccccn2)cc1 | / | -4% | ? | / | 16µM* | /
Cc1ccsc1C(=O)N1CCCC1(C)C(=O)NCC(C)C (centres undefined) | 4 | / | -9% | / | -12% | /
CC(C)NC(=O)NC(=O)COC(=O)c1cccc(S(=O)(=O)N2CCCCC2)c1 | -15 | 4% | -26% | -11 | -1% | 11%
O=C(Nc1ccc2c(c1)CCC2)c1ncoc1-c1ccccc1F | -74* | -13% | -19% | -4 | ? | ?
O=C1C=C(Nc2ccccc2)C(=O)c2ccccc21 | 0 | 8% | 13µM* | -24 | ? | ?
CCCCNC(=O)C1c2ccccc2OCC(=O)N1CCc1ccc(OC)c(OC)c1 (centres undefined) | -3 | / | -15% | / | -28% | /
CCc1nc(N2CCN(Cc3ccc4c(c3)OCO4)CC2)c2oc3ccccc3c2n1 | -28 | 8% | 26µM* | 4 | 26µM* | 17%
CCN(CC)c1cc(NCCO)c([N+](=O)[O-])c2nonc12 | -8 | 4% | -14% | 19 | -17% | -17%
O=C(Cn1cc(C(=O)C2CC2)c2ccccc21)Nc1ccc(Br)cc1 | / | 5% | -10% | / | -12% | /
CCC(=O)OC1(C(C)=O)CCC2C3CCC4=CC(=O)CCC4(C)C3CCC21C (centres undefined) | -26 | / | -98% | 14 | 23µM* | /
SMILES | IL1B secr inh | TDP1 block | DT40 TDP1 CPT | Giardia killer | DT40 TDP1 no CPT | ELG1 repair inh
CC(C)c1cc(C(C)C)c(S(=O)(=O)N2CCNCC2)c(C(C)C)c1 | -81* | / | ? | 2 | ? | /
COC(=O)C(Cc1c[nH]c2ccccc12)NC(=O)c1cccc(S(=O)(=O)N2CCCCC2)c1 (centres undefined) | ? | 3% | -7% | 5 | -14% | 9%
COCCOCCn1c(/C=C/c2ccccc2)nc2ccccc21 | -3 | -1% | ? | -7 | ? | ?
CCC/C=C/c1ccc(CN2C(C)C(=O)N(Cc3cn(CC4CCCCC4)nn3)CCS2(=O)=O)cc1 (centres undefined) | 30 | / | ? | / | 21µM* | /
CCOC(=O)N1CCN(C(=O)COc2ccc(S(=O)(=O)Nc3ccc(OCC)cc3)cc2)CC1 | 4 | 5% | ? | -6 | 23µM* | ?
COc1ccc2nc(SCC(=O)NC3CCCCC3C)[nH]c2c1 (centres undefined) | 0 | 1% | 16µM* | 12 | 9.2µM* | -19%
COc1ccc(NC(=O)CSc2n[nH]c(CNc3cccc(C)c3)n2)cc1 | -3 | / | 3% | 5 | -18% | -7%
Cc1ccc(C(=O)c2oc3ccccc3c2NC(=O)c2cc(-c3ccccc3)on2)cc1 | / | -4% | -9% | / | 0% | /
CC1CCc2c(sc3nnn(Cc4ccc(F)cc4)c(=O)c23)C1 (centres undefined) | / | -6% | 3.3µM* | / | 26µM* | /
CCCCCN1C(C(=O)c2ccccc2)=C(NC(=O)c2ccc(OC)c(OC)c2)c2ccccc2S1(=O)=O | / | 5% | 21µM* | / | 16µM* | /
CCCCOC(=O)c1ccc(NC(=O)C2(c3cccs3)CCOCC2)cc1 | / | 0% | ? | / | ? | /
O=Cc1cc(N=Nc2ccccc2Cl)ccc1O | 143 | 10% | 21µM* | 2 | 4.1µM* | ?
CCc1ccccc1NC(=O)c1ccc(-c2csc(C)n2)cc1 | -9 | 1% | -7% | -15 | 0% | ?
CC(C)c1ccc(OCC(=O)N(Cc2ccccc2)c2ccccn2)cc1 | -6 | -13% | 23µM* | 20 | 16µM* | -18%
O=C(COC(=O)Cn1cnc2ccccc2c1=O)Nc1ccccc1Sc1ccc(Cl)cc1 | 0 | 0% | 13µM* | -19 | 26µM* | -6%
Cc1ccc(C(=O)N2CCOCC2)c(F)c1F | 18 | 5% | 1% | -6 | -5% | ?
Cc1ccc(NC(=O)C(=O)NCCc2sc(-c3ccc(Cl)cc3)nc2C)cc1C | / | 4% | -22% | / | 0% | /
COc1ccc(NC(=O)CN2C(=O)NC(C)(C3CC3)C2=O)c(OC)c1 (centres undefined) | 8 | 1% | 1% | -28 | -3% | 16%

Bioassay records: PubChem BioAssay, National Center for Advancing Translational Sciences (NCATS)
